Bioassay records as filed in PubChem.
p53 reactivation = qHTS assay for re-activators of p53 using a Luc reporter; H1299 p53-A138V BP100-luciferase reporter, luminescence, 24 h; Potency, µM (top dose mostly 92.2 µM), without a hit: at the highest dose activity change, positive = activation, most hits filed as activators; 320,000 tested, 0.063% active; also: potency is read from the fitted curve at half-maximal effect; % of control where 0% means no effect; nearly all actives have a fitted effect of over 45% in size
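p53-null H1299 cells stably carrying temperature-sensitive p53-A138V and a BP100-luciferase reporter were pinned with compounds (4-point, 1:5 series) and held 24 hrs at 37 deg C. Luminescence was read 10 min after detection reagent.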
ASM inhibitor = Inhibitors of Secretory Acid Sphingomyelinase (S-ASM): qHTS; Sphingomyelin phosphodiesterase (Homo sapiens), P17405; 340,000 tested, 0.006% active; Potency, µM (highest dose often 57.5 µM), inactives show at the highest dose activity change, negative = inhibition, actives largely listed as inhibitors; placental ASM, HMU-PC fluorogenic substrate, 60 min; also: potency is read from the fitted curve at half-maximal effect
Target sequence (P17405 47-631 limits assumed): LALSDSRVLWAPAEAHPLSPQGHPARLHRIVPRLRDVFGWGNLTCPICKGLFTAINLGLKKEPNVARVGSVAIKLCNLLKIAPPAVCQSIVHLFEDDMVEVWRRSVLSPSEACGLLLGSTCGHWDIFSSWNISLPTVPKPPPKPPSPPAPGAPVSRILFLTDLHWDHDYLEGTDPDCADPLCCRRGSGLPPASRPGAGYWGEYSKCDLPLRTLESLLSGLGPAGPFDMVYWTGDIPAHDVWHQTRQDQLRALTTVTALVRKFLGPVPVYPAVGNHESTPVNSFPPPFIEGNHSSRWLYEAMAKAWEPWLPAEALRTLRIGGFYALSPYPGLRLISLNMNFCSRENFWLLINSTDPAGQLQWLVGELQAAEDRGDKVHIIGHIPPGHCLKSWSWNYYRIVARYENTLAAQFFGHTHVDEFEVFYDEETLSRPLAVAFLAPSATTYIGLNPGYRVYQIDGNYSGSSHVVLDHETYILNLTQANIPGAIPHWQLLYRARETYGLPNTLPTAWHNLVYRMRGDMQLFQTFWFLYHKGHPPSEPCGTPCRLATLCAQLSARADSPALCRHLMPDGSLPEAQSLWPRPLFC
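Human placenta-derived ASM preincubated with compound 10 min at room temperature, then reacted with 9 uM (final) fluorogenic HMU-PC substrate for 60 min at 37 C. Stop solution raises pH to 10; fluorescence read at Ex 386/Em 447 nm.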
CCT chaperon mod = High-Throughput Screening for Modulators of Cytosolic Chaperonin Activity | purified chaperonin ATPase assay, HTRF ADP detection, 30 min | activity change, % (no concentration beside the values), hits read low | 360,000 tested, 0.3% active | AID 651819, 2012; in the data active = activity change below about -30%; also: % is scaled to controls: 0 for no effect and ±100 for the full control effect
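First, chaperonin was dispensed at 40 nM or 20 nM final depending on batch activity. Next, compounds were pinned at 76 uM and ATP added at 10 uM. After 30 min at 37 °C, ADP detection reagents ran 30 min at ambient temperature.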
MmCpn inh = Inhibitors of TCP-1 ring complex (TRiC) of Methanococcus maripaludis (MmCpn): qHTS; Chaperonin Mm-Cpn (Methanococcus maripaludis); 330,000 tested, 0.031% active; AID 504842, 2011; purified Mm-Cpn ATPase, ADP Transcreener TR-FRET; Potency, µM (series often up to 76.9 µM), for the others: at the top dose activity, negative = inhibition, actives largely listed as inhibitors; also: potency is read from the fitted curve at half-maximal effect; % is scaled to controls: 0 for no effect and ±100 for the full control effect; nearly all actives have a fitted effect of over 80% in size
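TR-FRET (320 nm excitation; 590 and 665 nm emission) reports ADP made from 10 uM ATP by 25 nM enzyme; compounds were preincubated 10 min, reaction run 30 min, both at 37°C.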
ALOX12 inh = Primary qHTS assay for inhibitors of human arachidonate 12S-lipoxygenase (ALOX12): Round 2; 580,000 tested, 1.1% active; AID 1671190, 2021; purified 12hLO, xylenol orange hydroperoxide absorbance; Potency, µM (series often up to 108 µM), for the others: at the top dose activity change, negative = inhibition, hits mostly inhibitors; Polyunsaturated fatty acid lipoxygenase ALOX12 (Homo sapiens), P18054; also: potency is read from the fitted curve at half-maximal effect; % is scaled to controls: 0 for no effect and ±100 for the full control effect
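Hydroperoxide product was detected by ferrous iron/xylenol orange as the 573 to 405 nm absorbance ratio. Arachidonic acid at 40 uM (final) was turned over for 30 min at room temperature by 150 nM human 12hLO, pH 7.0 Hepes buffer, after 15 min compound preincubation.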
PINK1 expr mod = A Quantitative High throughput Screen to Identify Chemical Modulators of PINK1 Expression; PINK1 immunofluorescence, high-content cytometry, 24 h; 410,000 tested, 0.2% active; Potency, µM (series often up to 76.6 µM), for the others: top-dose activation (PINK1 increase), usual class: activators; active = well fitted activation curve with a large enough effect; inconclusive = small, poorly fitted or top-dose-only effect; cell line not stated here; also: potency is read from the fitted curve at half-maximal effect; % of control where 0% means no effect; nearly all actives have a fitted effect of over 65% in size
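PINK1 protein, normally rapidly degraded, was detected by immunofluorescence after 24 hour compound treatment of a stable cell line. Titration data (5 concentrations) came from laser-scanning cytometry, with CCCP-treated wells as controls.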
* = called active by the depositor; ? = inconclusive; . = no result shown; ! = repeats disagree; [ ] = another dose, or the depositor's remark. In the library only some 1.4% were active in any assay of this set; here they are far more common. Unless noted, calls follow the shape of the dose curve; as a rule, active = well fitted curve in the direction sought with a large enough effect; inconclusive = small, poorly fitted or top-dose-only effect, or another doubt; inactive = no such curve, though single readings can be large; an effect the other way counts as inactive or inconclusive.

SMILES	p53 reactivation	ASM inhibitor	CCT chaperon mod	MmCpn inh	ALOX12 inh	PINK1 expr mod
Oc1ccc(-c2nc(-c3ccc(Cl)cc3)cs2)cc1	.	.	.	.	14µM*	.
CCn1c(=O)c(CCC(=O)N2CCN(c3ccccn3)CC2)c(C)c2c(C)nn(-c3cccc(C)c3)c21	-3%	2%	-35*	-9%	0%	-1%
Brc1ccccc1/C=N/Nc1nncc2ccccc12	.	.	.	.	-4%	.
O=C(NCc1nc2ccccc2[nH]1)C1=C[C@H](c2ccc(Br)cc2)C[C@H](OCc2ccc(CO)cc2)O1	-1%	-22%	-49*	.	-7%	1%
COCCNc1ncnc2ccc(-c3ccccc3OC)cc12	.	.	.	.	?	1%
CC(=O)c1ccc(N2CCN(CC(O)COC(c3ccccc3)c3ccccc3)CC2)cc1 (configuration not stated)	14%	1%	-1	0%	?	20%
C=CCNC(=S)N/N=C(\C)c1ccc(OC)cc1	?	-1%	-2	1%	40µM*	1%
Cc1ccccc1C(=O)NC1CCN(c2cc(-c3ccccc3)[nH]n2)C1 (configuration not stated)	.	.	.	.	39%	.
Cc1ccc2nc(C(C)(C)C)c(Cc3ccsc3)n2c1	.	.	0	.	6.3µM*	2%
COc1cc2ncnc(Nc3ccc(Cl)cc3F)c2cc1OC	.	.	.	.	20µM*	.
Cc1cc(=O)oc2cc(OC(=O)COc3ccccc3)ccc12	.	.	.	.	2%	.
Cc1ccc(-c2noc([C@@H]3C[C@@H](O)CN3Cc3ccccc3O)n2)cc1F	.	.	.	.	32µM*	.
Oc1ccc(-c2csc(Nc3ncccn3)n2)c(O)c1	0%	-1%	-2	1%	-11%	1%
O=C(N/N=C/c1ccc(Cl)cc1Cl)c1cccc(F)c1	?	-7%	-2	-1%	13%	3%[38.3 µM]
O=C(COc1ccc(Cl)cc1)NC1=NN(c2ccccc2)C(=O)C1	-14%	-10%	0	-1%	45µM*	-2%
O=C(c1ccccc1Cl)N1CCC(c2nn(-c3ccc(Cl)cc3)c(=O)[nH]2)CC1	.	.	.	.	35µM*	.
COc1ccc(-c2cc(OC)c3ccccc3n2)cc1	9%	1%	0	-2%	45µM*	11%
Cc1ccc(C2C(C(=O)c3ccco3)=C(O)C(=O)N2c2nnc(C)s2)cc1 (configuration not stated)	0%	-2%	-4	-22%	?	-1%
COCCn1nnnc1C(c1ccc(OC)cc1OC)N1CCN(c2ccccc2F)CC1 (configuration not stated)	-6%	1%	-5	-1%	40µM*	-3%
CC(NC(=O)/C=C/c1cccs1)C12CC3CC(CC(C3)C1)C2 (configuration not stated)	.	.	.	.	-3%	.
Cc1cc(/C=N/NC(N)=S)c(O)c(/C=N/NC(N)=S)c1	4%	11%	0	-1%	?	45µM*
NC(=S)NN=C1CCSCC1	.	8%	-34*	.	-10%	-2%
N=C1/C(=C\c2ccc(-c3cccc(Cl)c3)o2)C(=O)N=C2SC=C(c3ccccc3)N12	8%	9%	-2	0%	35µM*	1%
CCN1C(=O)C(O)(CC(=O)c2ccc3c(c2)OCO3)c2ccccc21 (configuration not stated)	.	.	.	.	15%	.
Cc1ccc(NC(=O)CCNc2cnc3cnccn23)cc1F	.	.	.	.	50µM*	.
SMILES	p53 reactivation	ASM inhibitor	CCT chaperon mod	MmCpn inh	ALOX12 inh	PINK1 expr mod
Cc1cc(F)ccc1S(=O)(=O)Nc1ccc(N2CCCC2)c(F)c1	.	.	.	.	4µM*	.
COc1cccc(-c2c(NC(=O)c3cccc([N+](=O)[O-])c3)oc3ccc(Cl)cc3c2=O)c1	.	.	.	.	73%	.
Cc1c(OCC(F)(F)F)ccnc1CSc1nc2ccccc2[nH]1	23%	-4%	0	0%	0%	0%
Cc1c(NC(=S)NC(=O)c2ccc(-c3ccc(Cl)cc3)o2)cccc1C(=O)O	2%	-2%	2	-2%	28µM*	2%
CCN1CCc2c(sc(NC(=O)Nc3cccc(C(C)=O)c3)c2C(N)=O)C1	.	.	.	.	3%	.
Cc1cc(C)c(CN2CCC3(Cc4ccccc4CNC3=O)C2)c(C)c1 (configuration not stated)	.	.	.	.	1µM*	.
COc1cccc(Nc2sc(C(=O)c3ccc(F)cc3)c(N)c2C(=O)NCc2ccc(Cl)cc2)c1	.	.	.	.	-22%	2%
COC(=O)c1cc(NC(=O)c2cccc(C(F)(F)F)c2)c(=O)oc1C/C=N/OCc1cccc(Cl)c1Cl	-2%	-1%	-1	1%	?	22µM*
COCC(=O)NC[C@H]1O[C@@H](CO)[C@@H](O)[C@H]1N1CCN(c2cccc(C(F)(F)F)c2)CC1	.	.	.	.	6%	.
COc1cc(OC)c2c(C)c(CC(=O)N3CCCC3)c(=O)oc2c1	.	.	.	.	-22%	.
CCOc1cc(/C=C2\C(=O)ON=C2c2ccccc2)ccc1OC	-2%	-1%	-3	-3%	13µM*	-1%
CCN1CCN(c2ccc3cc(S(=O)(=O)N4CCOCC4)ccc3n2)CC1	.	.	.	.	1.8µM*	.
COC(=O)c1sccc1NC(=O)CNC(=O)c1ccccc1	3%	-2%	-76*	0%	7%	0%
Cc1nc(N(C)C)ncc1C(=O)NCc1ccccc1	.	.	.	.	3%	.
O=S(=O)(c1cccc(-c2nnco2)c1)N1CCCC1	14%	2%	2	-1%	0%	1%
Cc1ccc(C2N3CC4(C)CN2CC(C)(C3)C4=O)cc1 (configuration not stated)	.	.	.	.	12%	.
Cc1ccc(C(=O)NC(=S)Nc2ccc(CN3CCOCC3)cc2)cc1	-9%	0%	-1	1%	35µM*	6%
